The text below walks through data of PubChem BioAssay (NCI).

About 83,000 compounds went through this panel and 20% of them were active in at least one assay; those are over-represented in the sample as a whole.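 Treatment: one concentration, 48 hours, 96-well format. Scoring: percent growth, with anything below 10 considered active.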 Unmarked numbers belong to inactive results. Active and inactive are the calls of the source.

What all share (experiment): NCI-60 one-dose screen, 48 h (100 = growth as untreated, 0 = no growth, -100 = all killed)
Assay [1] concerns SK-MEL-2 melanoma. As to conditions: 10 µM unless noted.
Assay [2] deals with EKVX NSCLC. To be noted: 10 µM unless noted.
The subject of assay [3] is SN12C renal. To be noted: 10 µM unless noted.
For assay [4], the system named is UO-31 renal. To be noted: 10 µM unless noted.
The test system of assay [5] is TK-10 renal. As to conditions: 10 µM unless noted.
In assay [6] the test system is CAKI-1 renal. To be noted: 10 µM unless noted.
The subject of assay [7] is A498 renal. As to conditions: 10 µM unless noted.
Assay [8] concerns CCRF-CEM leukemia. To be noted: 10 µM unless noted.
Assay [9] relates to SR leukemia. To be noted: 10 µM unless noted.
For assay [10], the system named is RPMI-8226 leukemia. As to conditions: 10 µM.
Assay [11] deals with OVCAR-8 ovarian. As to conditions: 10 µM unless noted.
For assay [12], the system named is OVCAR-4 ovarian. As to conditions: 10 µM unless noted.
Assay [13] deals with SK-OV-3 ovarian. To be noted: 10 µM.
Assay [14] relates to IGROV1 ovarian. To be noted: 10 µM unless noted.
The subject of assay [15] is OVCAR-3 ovarian. To be noted: 10 µM unless noted.
The subject of assay [16] is HS 578T breast. To be noted: 10 µM unless noted.
Assay [17] relates to NCI/ADR-RES ovarian. As to conditions: 10 µM unless noted.
In assay [18] the test system is ACHN renal. As to conditions: 10 µM unless noted.
For assay [19], the system named is MOLT-4 leukemia. To be noted: 10 µM unless noted.
In assay [20] the test system is OVCAR-5 ovarian. To be noted: 10 µM unless noted.

Take `O=C(O)c1ccccc1Oc1cc(-c2ccco2)nc(OCCBr)n1`: the growth in [1] was 111%; in [2] it was 94.5%; in [3], 94.7%; in [4], 86.6%; in [5] it was 103%; in [6], 90.7%. Besides, the growth is 99.3% in assay [7]; 87.1% in [8]; 102% in assay [9]; 123% in [10]; 103% in [11]; 98.5% in assay [12]. Moreover, the growth in assay [13] was 103%; in assay [14] it was 106%; in [15] it was 105%; in [16] it was 98.1%; in [17], 105%.

Take `O=c1[nH]c(=S)c2c(n1CCCO)CCC2`: the growth in assay [1] is 99.8%; in [2] it was 91.2%; in [3], 99.7%; in assay [4], 89.9%; in assay [5] it was 102%; in assay [18] it was 103%. In addition, the growth is 93.2% in [6]; 104% in assay [19]; 97% in assay [9]; 101% in assay [10]; 102% in assay [11]; 99.4% in [20]. For the same compound, the growth is 102% in assay [12]; 103% in assay [14]; 110% in assay [15]; 99.8% in [16]; 103% in assay [17].

Take `Fc1c[c-]c(-c2ccccn2)c(F)c1.Fc1c[c-]c(-c2ccccn2)c(F)c1.[Cl][Pt+].[Cl][Pt+].c1ccc([PH+](C[PH+](c2ccccc2)c2ccccc2)c2ccccc2)cc1`: the growth in assay [1] is 8.6% (active); in assay [2], 12.4%; in assay [3] it was 5.5% (active); in [4] it was 75.9%; in [18] it was 89.3%; in [6], 41.4%. The growth in assay [7] is 21.6%; in assay [19], 23.4%; in [9], 19.7%; in [11], 15.1%; in assay [20] it was 49.2%; in assay [12] it was 6.98% (active). Besides, the growth was 21.2% in assay [14], 7.81% (active) in assay [15], 26.1% in assay [16] and 97.9% in [17].

As for `Cc1ccccc1-n1nnc(C(=O)Nc2nc(-c3ccccc3)c(-c3ccccc3)s2)c1C`, the growth in assay [1] is 89% [50 µM]; in assay [2], 69.8% [50 µM]; in assay [3], 79.2% [50 µM]; in assay [4], 86% [50 µM]; in assay [18] it was 84.6% [50 µM]; in [6], 63.5% [50 µM]. Besides, the growth was 104% [50 µM] in [7]; 63.5% [50 µM] in assay [8]; 67% [50 µM] in [19]; 69.5% [50 µM] in [9]; 67.9% [50 µM] in assay [11]; 96.5% [50 µM] in [20]. For the same compound, the growth was 58.1% [50 µM] in assay [12]; 89.9% [50 µM] in assay [14]; 79.8% [50 µM] in assay [15]; 46.7% [50 µM] in assay [16]; 84.3% [50 µM] in assay [17].

For `COc1ccc(-c2nc3sc(C)cn3c2/C=C/C(=O)c2cc(OC)c(OC)c(OC)c2)cc1`, the growth in [1] was 63%; in [3] it was 59.5%; in assay [4], 31.6%; in assay [5] it was 96.9%; in assay [18], 54.4%; in assay [6], 76.7%. Moreover, the growth in [7] is 52.5%; in assay [8], 37.4%; in [19] it was 12.2%; in assay [9], 48.5%; in [10], 31.5%; in [11] it was 35.7%. Besides, the growth in assay [20] is 113%; in assay [12], 47.8%; in assay [13] it was 66.4%; in [14] it was 67.1%; in [15], 41.7%; in [16], 37.3%.

For `Nc1nc(-c2ccnc(Cl)c2)nn1-c1nc2ccccc2s1`, the growth in [1] was 108%; in assay [2], 96.5%; in [3] it was 101%; in assay [4], 87%; in assay [18] it was 96.9%; in [6], 95%. The growth in assay [7] was 96.2%; in assay [19], 119%; in [9], 120%; in assay [11], 102%; in assay [20] it was 95.9%; in assay [12], 102%. Also, the growth was 99.1% in [14], 114% in assay [15] and 96.8% in assay [16].

Turning to `COc1cc2cc(Oc3ccc(NC(=O)Nc4cccc(C(F)(F)F)c4)cc3)c(C)nc2cc1OCCN1CCCCC1`, the growth in [1] was -65.9% (active); in [2] it was 27.5%; in assay [3] it was -88.9% (active); in [4], -92.1% (active); in assay [18], -73.3% (active); in assay [6], -77.7% (active). Besides, the growth in [7] was 51%; in assay [8], 1.49% (active); in assay [19], -54.9% (active); in [9] it was -19.4% (active); in assay [11], -38.7% (active); in assay [20] it was 61.6%. The growth in assay [12] is -12.9% (active); in assay [14], -31.2% (active); in [15], -92.6% (active); in assay [16], -53.6% (active).

Take `COc1cc(-c2nc(SC(C)C)nc(Nc3ccccc3C)c2C#N)cc(OC)c1OC`: the growth in assay [1] is 103%; in [2], 102%; in assay [3], 104%; in assay [4], 86.3%; in assay [6], 94.1%; in [8], 103%. Moreover, the growth in [19] is 110%; in assay [9], 110%; in assay [11] it was 103%; in assay [20] it was 99.1%; in assay [12], 110%; in [14] it was 104%. For the same compound, the figures for the growth in [15] and in assay [16] were 121% and 104%, respectively.

Turning to `Cc1c(C(=O)Nc2nc(-c3ccccc3)cs2)nnn1-c1cccc2ccccc12`, the growth was 48.2% [50 µM] in assay [1]; 39.3% [50 µM] in [2]; 67.9% [50 µM] in assay [3]; 49.7% [50 µM] in assay [4]; 58.1% [50 µM] in assay [18]; 35.8% [50 µM] in assay [6]. For the same compound, the growth in assay [7] is 58.5% [50 µM]; in [8], 47.2% [50 µM]; in [19], 30.4% [50 µM]; in assay [9] it was 29.2% [50 µM]; in assay [11], 50.9% [50 µM]; in assay [20], 86.8% [50 µM]. Also, the growth is 23.7% [50 µM] in assay [12]; 69.9% [50 µM] in assay [14]; 71.8% [50 µM] in assay [15]; 79.5% [50 µM] in [16]; 65.1% [50 µM] in [17].
